# Results taken from PubChem BioAssay AID720697 (Broad Institute, 2013).
# Measured potencies and affinities stand elsewhere. Records with an inconclusive call do not appear. A number with no mark means an inactive call.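 The calls were made as follows: active = signal loss with fitted half-maximal concentration at or below twice the top valid tested dose in every test run; inconclusive = runs disagree, flat 30 to 70% signal loss, or poor fit; inactive = all runs flat, opposite direction, or potency beyond limit.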
# Assay: HEK293T cytotoxicity, dose response, cytotoxicity control for miR-122 modulator project, cell-based, inhibitor set, cherry-pick, set 2 (AID 720697);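 also: 0% = median of neutral control wells and -100% = MG132 positive control wells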
# Settings: HEK293T viability, CellTiter-Glo luminescence, 48 h; series mostly up to 26 µM; activity change, negative = cytotoxicity: at the top concentration
row,Compound,"activity change, negative = cytotoxicity"
1,C[C@@H]1CN([C@@H](C)CO)C(=O)c2cccc(NC(=O)c3ccc(-c4nccs4)cc3)c2O[C@H]1CN(C)Cc1ccc2c(c1)OCO2,-20.4% [at 23.5 µM]
2,CN1C(=O)c2cc(NS(=O)(=O)c3cccc(F)c3)ccc2OC[C@@H]2O[C@@H](CC(=O)O)CC[C@@H]21,136% [at 23.5 µM]
3,CCCC#Cc1ccc2c(c1)O[C@H](CN(C)C(=O)COC)[C@H](C)CN([C@@H](C)CO)S2(=O)=O,19%
4,CO[C@@H]1CN(C)C(=O)c2ccc(NC(=O)c3ccc(Oc4ccccc4)cc3)cc2OC[C@H](C)NC[C@H]1C,17.2%
5,CNC(=O)C[C@H]1CC[C@@H]2[C@H](COc3ccc(NS(=O)(=O)c4ccc(F)cc4)cc3C(=O)N2C)O1,-13.9%
6,CNC(=O)C[C@H]1CC[C@@H]2[C@@H](COc3ccc(NC(=O)c4cccc(OC)c4)cc3C(=O)N2C)O1,125%
7,Cc1cc(C(F)F)n2ncc(C(=O)NCCc3ccccc3Cl)c2n1,8.15%
8,CC(C)C(=O)Nc1ccc2c(c1)C(=O)N(C)[C@H]1CC[C@@H](CC(=O)NCCCN(C)C)O[C@H]1CO2,82%
9,COCC(=O)N(C[C@@H]1N[C@H](CO)[C@H]1c1ccc(-c2cccnc2)cc1)C(C)C,-13.9%
10,C[C@H](CO)N1C[C@H](C)[C@@H](CN(C)Cc2ccc(-c3ccccc3)cc2)Oc2ncc(C#CCN(C)C)cc2C1=O,108%
11,C/C=C/c1ccc([C@@H]2[C@@H](CNC(=O)c3ccncc3)N(C(=O)CC)[C@H]2CO)cc1,101%
12,CN1C(=O)c2cc(NC(=O)c3cccs3)ccc2OC[C@H]2O[C@H](CC(=O)NCC(F)(F)F)CC[C@H]21,127%
